The list is not random: actives were taken first. Their share in the collection is about 3.5%.
TEAD-YAP block: TEAD-YAP interaction inhibition, primary screen, TEAD-YAP interaction inhibitor project, luminescence, HEK-TIYL cells; AID 1259422, 2018; inhibition, % at 9.12 µM; TEAD-Gal4/YAP UAS-luciferase luminescence; 1.4% of 640,000 active; in the data active = inhibition above about 32%
MITF primary: MITF inhibitors, primary screen, biochemical, AlphaScreen, human; inhibition, % at 2.6 µM; AID 1259374, 2018; Microphthalmia-associated transcription factor (Homo sapiens), O75030; AlphaScreen MITF homodimerization, bead proximity signal; 0.91% of 650,000 active; in the data active = inhibition above about 50%
GPR151 activ: activators of human GPR151, primary screen, cell-based, PathHunter beta-arrestin, luminescence. 1% of 650,000 active. G-protein coupled receptor 151 (Homo sapiens), Q8TDV0. activation, % at 11.2 µM. PathHunter beta-arrestin GPR151 cells. AID 1508602, 2020; in the data active = activation above about 4.9%
FBW7 activator: FBW7 E3 ligase activators, primary screen, biochemical, AlphaScreen, human; 0.13% of 650,000 active; normalized activity (activation), % at 26.1 µM; AlphaScreen FBW7–phospho-cyclin E peptide binding, activator screen; F-box/WD repeat-containing protein 7 (Homo sapiens), Q969H0; AID 1259310, 2017; in the data active = normalized activity above about 1.9%;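 note: purified mutant Fbw7 with reduced substrate affinity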
Large screens that a line does not name were inactive.

COc1cc(Nc2nc(-c3ccc(C(=O)NC4CC4)cc3)ncc2C)cc(OC)c1OC	none
Cc1cc(NC(=O)CSc2n[nH]c3nc4ccccc4n23)no1	none
Cc1nc2sccn2c1-c1csc(Nc2ccc(N)cc2)n1	none
NCc1nc2ccncc2[nH]1	none
CC(=O)c1ccc2c(c1)C1C=CCC1C(C(=O)O)N2 (stereo not given)	MITF primary 79
O=C(COc1ccccc1)Nc1ccc(N2CCC(NCCN3CCNC3=O)CC2)cc1	none
COc1ccc(S(=O)(=O)N(Cc2ccccc2)c2ccccc2C(=O)NCc2ccncc2)cc1	TEAD-YAP block 56
Cc1c(Cl)cccc1NC(=O)c1cc(S(=O)(=O)NCc2ccco2)ccc1F	FBW7 activator 2.0
c1ccc(-n2cnc3c(Nc4ccc(N5CCOCC5)cc4)nc(Nc4cccnc4)nc32)cc1	TEAD-YAP block 41
CCC(c1nnnn1CS(=O)(=O)c1ccc(C)cc1)N1CCN(c2ncccn2)CC1 (stereo not given)	none
CC(C)n1cnc2c(NCc3nc4ccccc4[nH]3)nc(Nc3ccccc3)nc21	TEAD-YAP block 63.6
Cc1ccc(C2=NS(=O)(=O)N(C)C(C(=O)N(C)C3CCCCC3)=C2)cc1	none
Clc1ccc(-n2ncc3c(NC(c4ccccc4)c4ccccc4)ncnc32)cc1	none
COc1ccc(C(=O)C[n+]2cccc3cc(OC)ccc32)cc1	TEAD-YAP block 53
Oc1ccc(Br)c(C(Nc2ccccn2)c2ccc3cccnc3c2O)c1 (stereo not given)	TEAD-YAP block 84.5
Clc1ccc(OCc2nc(-c3ccccn3)no2)c(Cl)c1	TEAD-YAP block 36.4
COc1ccc(CC(=O)N2CCC3(CC2)OCc2ccccc2O3)cc1OC	TEAD-YAP block 55
CCN(CCCNC(=O)c1nn(-c2cc(OC)cc(OC)c2)c(=O)c2ccccc12)c1cccc(C)c1	none
COC(=O)c1cc(-c2c(C)nn(-c3ccccc3)c2C)n[nH]1	none
NC(=O)c1ccsc1NC(=O)CSc1nnc(-c2ccco2)n1-c1ccccc1	TEAD-YAP block 43
Cc1cccc(C(=O)Nc2c(C(=O)N3CCN(C)CC3)cnn2-c2ccccc2)c1	FBW7 activator 2.3
O=C(Nc1ccc(S(=O)(=O)N2CCCC2)cc1)C(=O)NC1CCCc2ccccc21 (stereo not given)	none
COc1ccc(C2C(C(=O)N(C)CCc3ccccn3)c3ccccc3C(=O)N2Cc2ccc(F)cc2)cc1 (stereo not given)	none
CCOc1ccccc1CN(CCc1ccc2c(c1)OCO2)Cc1cc(OC)c(OC)cc1OC	none
Cn1c(SCC2CCCO2)nnc1-c1ccccc1O (stereo not given)	TEAD-YAP block 61
C=CCN1CCN(C(c2ccc(OC)cc2)c2nnnn2CC2CCCO2)CC1 (stereo not given)	none
O=C(c1ccc(F)cc1)N(NC(=O)C(O)(c1ccccc1)c1ccccc1)c1ccccc1	none
COc1cc(Nc2nc(NCCN3CCOCC3)c3ncn(-c4ccccc4)c3n2)cc(OC)c1OC	TEAD-YAP block 41.9
COc1cccc(/C=C2/NC(=S)NC2=O)c1O	TEAD-YAP block 41
COc1cccn2c(C(=O)N3CCCC3)c(C(F)(F)F)nc12	none
COc1ccccc1/C=N\N=C(/N)c1ccccn1	TEAD-YAP block 56
O=C(CCSCCc1ccccn1)Nc1cccc([N+](=O)[O-])c1	none
CC(=O)Nc1ccc(-n2c(C)cc(C=C3C(=O)c4ccccc4C3=O)c2C)cc1	TEAD-YAP block 83
CCNC(=O)N1c2ccc(C)cc2C(C)=CC1(C)C	none
CCc1nc(-n2nc(C)cc2N)c2c3c(sc2n1)CCC3	none
CCOC(=O)CC(=O)CSc1ncnc2c1nnn2-c1ccc(F)cc1	none
CN1CCN(C(=O)c2ccc(-c3nc(NC4CCN(Cc5ccccc5)CC4)c4ncn(CCN5CCCC5=O)c4n3)cc2)CC1	none
COc1ccc(/C(C)=N\NC(=O)c2cc(-c3c(C)nn(-c4ccccc4)c3C)n[nH]2)cc1	TEAD-YAP block 44
Nc1c(C(=O)Nc2nccs2)sc2nc3c(cc12)CCC3	TEAD-YAP block 55.8
COc1ccc(-c2nc3s/c(=C\c4ccco4)c(=O)n3n2)cc1OC	none
COc1cc(C(=O)COC(=O)Cc2ccsc2)cc(OC)c1OC	none
CCOC(=O)/C(N=Nc1cc(C(=O)OC)cc(C(=O)OC)c1)=C(\O)CCl	none
Cc1nc2sccn2c1-c1csc(Nc2cccc(O)c2)n1	TEAD-YAP block 37
O=C(CSc1n[nH]c(-c2ccccc2)n1)Nc1ccccc1Cl	none

Screens from PubChem BioAssay.
